# From PubChem BioAssay (NCATS)
# Values joined by “and” are separate entries in the source; they are usually repeats but may differ in a detail not shown here. Equal entries are not always repeated. Inconclusive results are not listed. Values without a mark were called inactive. Active and inactive are the calls of the source. The call rests on the fitted dose curve; in most records, active means well fitted cell-killing curve with a large enough effect; inconclusive means small, poorly fitted or top-dose-only effect, or effect the other way; inactive means no such curve, though single readings can be large or run the other way.
# Assay: Viability qHTS for spleen associated tyrosine kinase inhibitor (SYKi) drug resistant MV4-11 cells (AID 1963824)
# Conditions: SYKi-resistant MV4-11 viability, CellTiter-Glo, 72 h; series mostly up to 45 µM; viability, % of control: at the top concentration
# Procedure, shortened: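 CellTiter-Glo luminescence, read 10 min after reagent addition, reports viability after a 72 hr compound exposure. Cells are an MV4-11 line made resistant to SYK inhibition, seeded at 500 per well onto compound-containing plates.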
# Further: nearly all actives have a fitted effect of over 35% in size.
# Potency means the concentration at half of the fitted maximal effect.
row,SMILES,Potency
1,CN1CCCC(n2nc(Cc3ccc(Cl)cc3)c3ccccc3c2=O)CC1 (centres undefined),26.6 µM (active)
2,Clc1cc(Cl)cc(CNc2ncncc2-c2ccc3c(c2)OCO3)c1,9.34 µM (active)
3,Cc1cc(CS(=O)(=O)c2ccccc2)cc(OCc2ccc(CN3CCC[C@@H]3CO)cc2)c1,16.6 µM (active)
4,COc1c(C)c2c(c(O)c1C/C=C(\C)CCC(=O)O)C(=O)OC2,473 nM (active) and 934 nM (active)
5,CCn1c(N)c(C(=O)NC)c(=O)c2ccc(C#CC(C)(O)COC)nc21 (centres undefined),4.11 µM (active)
6,COc1cc(Oc2ccnc3cc(OC)c(OC)cc23)ccc1NC(=O)NC(C)c1nccs1 (centres undefined),14.8 µM (active)
7,C=CC(=O)Nc1cccc(Oc2nc(Nc3ccc(N4CCN(C)CC4)cc3OC)ncc2Cl)c1,2.06 µM (active) and 2.95 µM (active)
8,O=C(/C=C/c1cccnc1)NCCCCC1CCN(C(=O)c2ccccc2)CC1,0.0053 µM (active)
9,C=CCNC1=C2CC(C)CC(OC)C(O)C(C)/C=C(\C)C(OC(N)=O)C(OC)/C=C/C=C(\C)C(=O)NC(=CC1=O)C2=O (centres undefined),0.332 µM (active)

# Assay: Quantitative highthroughput screen to assess conditional lethalithy of SEM cells grown in RPMI1640 with unreated serum (RPMI+s) (AID 1963883);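 on Viability: 100% = DMSO wells and 0% = empty wells without cells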
# Conditions: SEM B-ALL cells, CellTiter-Glo viability, 48 h; series mostly up to 45.8 µM; viability: at the top concentration
# Procedure, shortened: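 Each medium arm—HPLM with 10% dialyzed FBS, or RPMI1640 with 5 mM glucose and 10% untreated or dialyzed FBS—was screened against an 11-point, 3-fold compound titration for 48 h at 37 °C, with CellTiter-Glo luminescence as endpoint.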
SMILES,Potency,viability [%]
Cc1ccc2nc(NC(=O)CSc3nc4c(c(=O)n3-c3ccccc3)SCC4)sc2c1,16.6 µM (active),
Cc1nc(N)sc1-c1ccnc(Nc2ccc(N3CCOCC3)cc2)n1,2.35 µM (active),
Nc1ncnc2c1nc(Cl)n2[C@@H]1O[C@H](CO)[C@@H](O)[C@@H]1O,14.8 µM (active),
CC[C@H](CC#N)OC(=O)N[C@@H](C)c1cccc(NC(=O)Nc2ccc(-c3cnco3)c(OC)c2)c1,2.09 µM (active),
CCc1nc(C(N)=O)c(Nc2ccc(N3CCC(N4CCN(C)CC4)CC3)c(OC)c2)nc1NC1CCOCC1,0.295 µM (active),
NC(=O)Nc1sc(-c2ccc(F)cc2)cc1C(N)=O,1.32 µM (active),
CN1CCCC(n2nc(Cc3ccc(Cl)cc3)c3ccccc3c2=O)CC1 (centres undefined),,86.8
Clc1cc(Cl)cc(CNc2ncncc2-c2ccc3c(c2)OCO3)c1,26.4 µM (active),
COc1cc(Oc2ccnc3cc(OC)c(OC)cc23)ccc1NC(=O)NC(C)c1nccs1 (centres undefined),33.2 µM (active),
C=CC(=O)Nc1cccc(Oc2nc(Nc3ccc(N4CCN(C)CC4)cc3OC)ncc2Cl)c1,3.72 µM (active),
